# Screening data: PubChem, Broad Institute
# Hits are enriched below; roughly 8.1% of the tested compounds scored in any of these assays.
# Hedgehog inh – Sonic Hedgehog pathway inhibition; Shh-LIGHT2 Gli-luciferase reporter, 30 h; inhibition, % (no concentration beside the values); hit rate 2.1% among 22,000; AID 2313;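 active = mean inhibition across valid replicates above about 65%, limit read from the data; inconclusive = mean under the limit, yet half or more replicates past it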;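 note: pathway switched on by Shh-conditioned medium diluted 1 in 25 in low serum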
# MITF inhib – blocks MITF activity; TRPM1 promoter luciferase, luminescence, 24 h; inhibition, % (test concentration not listed); hit rate 0.28% among 37,000; in the data active = inhibition above about 85%; inconclusive = no clear call, values can overlap the other calls; inactive = below about 68%;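 note: human melanocyte line stably carrying TRPM1 promoter luciferase reporter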
# NOMO-1 viab – STK33 inhibitor candidate reducing NOMO-1 cell viability | NOMO-1 AML viability, CellTiter-Glo luminescence, 72 h | inhibition, % (concentration not given with the values) | hit rate 7.5% among 37,000; in the data active = inhibition above about 80%; inconclusive = no clear call, values can overlap the other calls
# PD-1 reverse act – reversal of PD-1 mediated T-cell inhibition | primary human CD4 T cells, PD-L1 beads, CellTiter-Glo 96 h | activation, % (no concentration beside the values) | 29,000 tested, under 10 active | AID 2316; call rule not given here
# Numbers stand for hits; – = inactive; ? = inconclusive; · = no result shown.
SMILES,Hedgehog inh,MITF inhib,NOMO-1 viab,PD-1 reverse act
Cc1cc(C)c(NC(=O)CN(c2cc(C(F)(F)F)ccc2Cl)S(C)(=O)=O)c(C)c1,·,–,–,·
C[C@@H]1CN([C@@H](C)CO)C(=O)Cc2cc(NS(=O)(=O)c3ccc(Cl)cc3)ccc2O[C@@H]1CN(C)CC1CCCCC1,–,–,102,–
CCCSc1nnc(-c2cc(Br)ccc2NC(C)=O)c(=O)[nH]1,·,–,–,·
CS(=O)(=O)N(CC(=O)Nc1ccc(C(F)(F)F)cc1)c1cccc([N+](=O)[O-])c1,·,–,121,–
C[C@H]1CN([C@@H](C)CO)C(=O)Cc2cc(NC(=O)Nc3ccccc3)ccc2O[C@H]1CN(C)Cc1ccc(C(=O)Nc2ccccc2N)cc1,·,–,139,–
CC(C)=CCCC1(C)C=Cc2c(c(C)cc3c2[nH]c2cc(O)ccc23)O1 (stereo unspecified),–,–,108,–
C[C@H]1CN([C@@H](C)CO)C(=O)c2cccc(NC(=O)C3CC3)c2O[C@H]1CN(C)S(=O)(=O)c1ccc(Cl)cc1,90,–,–,–
COc1ccc(CCC(=O)CCc2ccc(OC)cc2)cc1,–,–,–,–
COc1ccc(NC(=O)Nc2ccc3c(c2)C(=O)N([C@H](C)CO)C[C@@H](C)[C@@H](CN(C)Cc2ccc4c(c2)OCO4)O3)cc1,·,–,–,–
CNC[C@@H]1Oc2ccc(NC(=O)Nc3ccc4c(c3)OCO4)cc2CC(=O)N([C@@H](C)CO)C[C@@H]1C,·,–,–,–
Cc1ccc(S(=O)(=O)Nc2ccc3c(c2)CC(=O)N([C@H](C)CO)C[C@H](C)[C@H](CN(C)Cc2ccc(C(F)(F)F)cc2)O3)cc1,–,–,104,–
C[C@H]1CN([C@@H](C)CO)C(=O)c2cc(NC(=O)Nc3ccc(C(F)(F)F)cc3)ccc2O[C@H]1CN(C)Cc1ccc(C(=O)O)cc1,·,–,–,–
C[C@@H]1CN([C@H](C)CO)C(=O)c2cc(NC(=O)Cc3cn(C)c4ccccc34)ccc2O[C@@H]1CN(C)Cc1ccc(C(F)(F)F)cc1,·,–,–,–
Nc1cc(-c2ccccc2)ccc1O,·,–,–,–
CC(C)c1ccccc1Oc1coc2cc(OCC(=O)Nc3ccccc3F)ccc2c1=O,·,–,–,–
C[C@@H]1CCCCO[C@@H](CN(C)Cc2ccc(C(=O)Nc3ccccc3N)cc2)[C@@H](C)CN([C@H](C)CO)C(=O)c2cc(NS(=O)(=O)c3ccc(F)cc3)ccc2O1,·,–,141,–
COc1ccc(S(=O)(=O)Nc2ccc3c(c2)CC(=O)N([C@@H](C)CO)C[C@@H](C)[C@@H](CN(C)CC2CCCCC2)O3)cc1,–,–,101,–
COC1OC(OC)C(O)(CC[C@@]2(O)[C@H](C)C[C@@H](O)C3[C@@](C)(CO)CCC[C@]32C)C1O (stereo partly specified),–,–,82,–
C1=Cc2nonc2C2C=C(c3ccccc3)N=C12 (stereo unspecified),–,–,92,–
C[C@H](CO)N1C[C@H](C)[C@@H](CN(C)Cc2ccc(-c3ccccc3)cc2)Oc2ccc(NC(=O)Nc3ccc(C(F)(F)F)cc3)cc2C1=O,–,–,121.9,–
CCC(Oc1cccc(NC(=O)c2ccc([N+](=O)[O-])cc2)c1)C(=O)c1ccccc1 (stereo unspecified),·,–,–,·
Cc1ccc(S(=O)(=O)Nc2ccc3c(c2)CC(=O)N([C@@H](C)CO)C[C@@H](C)[C@@H](CN(C)Cc2ccc(C(F)(F)F)cc2)O3)cc1,–,–,84,–
Cc1noc(C)c1S(=O)(=O)Nc1cccc2c1O[C@H](CN(C)S(=O)(=O)c1ccc(Cl)cc1)[C@H](C)CN([C@@H](C)CO)C2=O,–,–,–,·
Cc1nc(Oc2ccc(NC(=O)c3ccccc3)cc2)c2c3c(sc2n1)CCC3,·,–,133,–
N#C/C(=C\c1ccc(O)c(O)c1)C(=O)NCCCc1ccccc1,86,–,92,–
SMILES,Hedgehog inh,MITF inhib,NOMO-1 viab,PD-1 reverse act
C[C@H]1CN([C@@H](C)CO)C(=O)Cc2cc(NS(=O)(=O)c3ccc(F)cc3)ccc2O[C@H]1CN(C)Cc1ccc(C(=O)Nc2ccccc2N)cc1,·,–,140.0,–
COc1ccc(NC(=O)Nc2ccc3c(c2)C(=O)N([C@@H](C)CO)C[C@H](C)[C@H](CN(C)Cc2ccc(-c4ccccc4)cc2)O3)cc1,·,–,–,–
Cc1ccc(S(=O)(=O)Nc2cccc3c2O[C@H](CN(C)Cc2ccc(Oc4ccccc4)cc2)[C@@H](C)CN([C@H](C)CO)C3=O)cc1,–,–,99,–
C[C@@H]1CN([C@@H](C)CO)C(=O)c2cccc(NC(=O)Nc3ccccc3)c2O[C@@H]1CN(C)Cc1ccc2c(c1)OCO2,–,–,–,·
C[C@@H]1CCCCO[C@H](CN(C)C(=O)Nc2cccc3ccccc23)[C@@H](C)CN([C@H](C)CO)C(=O)c2cc(NS(=O)(=O)c3ccccc3)ccc2O1,·,–,–,–
C[C@H](CO)N1C[C@H](C)[C@@H](CN(C)C(=O)Nc2ccc(C(F)(F)F)cc2)Oc2c(NC(=O)Nc3cccc4ccccc34)cccc2C1=O,–,–,99.9,–
C[C@H]1CN([C@@H](C)CO)C(=O)Cc2cc(NC(=O)Cc3cn(C)c4ccccc34)ccc2O[C@H]1CN(C)S(=O)(=O)c1ccc(Cl)cc1,–,–,–,·
C[C@@H]1CN([C@@H](C)CO)C(=O)c2cccc(NC(=O)Nc3ccc(C(F)(F)F)cc3)c2O[C@H]1CN(C)Cc1ccc(C(F)(F)F)cc1,–,–,116,–
C[C@H](CO)N1C[C@H](C)[C@H](CN(C)Cc2ccc(C(=O)Nc3ccccc3N)cc2)Oc2ccc(NC(=O)NC3CCCCC3)cc2C1=O,·,–,97.8,–
O=C(CSc1nnc(COc2ccccc2)o1)NCc1ccccc1,·,–,–,–
Cc1cc(C(=O)Nc2cccc3c2O[C@@H](CN(C)S(=O)(=O)c2cn(C)cn2)[C@@H](C)CN([C@@H](C)CO)C3=O)n(C)n1,–,–,–,–
C[C@H]1CN([C@@H](C)CO)C(=O)Cc2cc(NC(=O)Cc3cn(C)c4ccccc34)ccc2O[C@H]1CN(C)CC1CCCCC1,–,–,–,·
Cc1ccc(S(=O)(=O)N(C)C[C@@H]2Oc3c(NS(=O)(=O)c4c(C)noc4C)cccc3C(=O)N([C@H](C)CO)C[C@@H]2C)cc1,–,–,–,–
COc1ccc(NC(=O)Nc2ccc3c(c2)CC(=O)N([C@@H](C)CO)C[C@@H](C)[C@@H](CN(C)S(=O)(=O)c2ccc(Cl)cc2)O3)cc1,–,–,–,–
C[C@@H]1CN([C@@H](C)CO)C(=O)c2cccc(NC(=O)C3CC3)c2O[C@@H]1CN(C)S(=O)(=O)c1ccccc1,–,–,–,–
O=C(CSc1ncnc2sc(-c3ccccc3)cc12)NC1CCCCC1,·,–,104,–
O=C1C=C(NC2CCCC2)CC(c2ccccc2)C1 (stereo unspecified),–,–,111,–
FC(F)(F)c1cc(-c2ccc3ccccc3c2)no1,–,–,88,–
Cc1ccc(S(=O)(=O)Nc2ccc3c(c2)C(=O)N([C@H](C)CO)C[C@@H](C)[C@@H](CN(C)Cc2ccc(-c4ccccc4)cc2)O3)cc1,·,–,122,–
Cc1cc(C)c(OCC(O)Cn2cnc3ccccc32)c(C)c1 (stereo unspecified),·,–,–,–
